Compounds without any hit were thinned out: in the full panel of roughly 79,000, 15% have a hit. Values without a mark were called inactive. Calls of active or inactive are those of the source. Rule as the data show it: active = growth inhibition above about 70%; inactive = the rest.

A short description of the assay: NCI Yeast Anticancer Drug Screen. Data for the sgs1 mgt1 strain (AID 161).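 Also: 0% = growth of cultures given vehicle only.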 To be noted: S. cerevisiae sgs1 mgt1 strain, at 50.0 µM, stronger effect = higher value. Summed up: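 This yeast growth screen uses a strain with defined DNA-repair lesions; compound-treated growth is compared with vehicle-treated growth.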
As for `CN(C)c1ncnc2c1cnn2-c1ccc(Cl)cc1`, the growth inhibition is -9.3%.

With `CCCCC(CC)(CC(=O)O)CC(=O)O`, the growth inhibition was 12.3%.

Turning to `CN1C(=O)c2ccccc2N(C)C(=O)c2ccccc21`, the growth inhibition was 11.3%.

Turning to `Cc1ccccc1NC=O`, the growth inhibition is -44.5%.

With `Cc1ccc(C(=O)Nc2ccc([N+](=O)[O-])cc2)cc1`, the growth inhibition was -0.35%.

As to `O=P(O)(CP(=O)(c1ccccc1)c1ccccc1)c1ccccc1`, the growth inhibition was 15.9%.

For `CC(C)(O)CCC(O)C(C)(O)C1CCC2(O)C3=CC(=O)C4(O)CC(O)C(O)CC4(C)C3CCC12C` (stereo not given) (tested in a mixture with another compound), the growth inhibition is 6.15%.

Consider `O=C(O)/C=C\C(=O)Nc1ccc(S(=O)(=O)Nc2nccs2)cc1`, for which the growth inhibition was -15.2%.

With `O=C(O)/C=C/C(=O)Nc1cc2c(cc1Br)-c1ccccc1C2O` (stereo not given), the growth inhibition is 14.3%.

Regarding `CC(C)CC(NC(=O)CN)C(=O)O` (stereo not given), the growth inhibition was -1.1%.

With `NNC(=O)/C(=C/c1cccc([N+](=O)[O-])c1)NC(=O)c1ccccc1`, the growth inhibition is -15.9%.

With `Cc1cccc[n+]1CC(=O)c1ccccc1[N+](=O)[O-]`, the growth inhibition is -3.3%.

In the case of `O=c1[nH]c(Nc2ccccc2)nc2c1ncn2CC(O)CSCCO` (stereo not given), the growth inhibition was 26.7%.

Turning to `CC(=O)NC(Cc1ccc(O)cc1)C(=O)O` (stereo not given), the growth inhibition was -3.4%.

As to `O=[N+]([O-])c1ccc(NN=C2CCCCCC2)c([N+](=O)[O-])c1`, the growth inhibition is 8.3%.

`CCC(C)C(NCc1ccccc1)C(=O)O` (stereo not given): the growth inhibition is 26.9%.

On to `COc1ccc(/C=N/NC(=O)c2ccccc2OC)cc1`, for which the growth inhibition is 29.9%.

In the case of `O=C1CC=C2C3CC4N(CCC45c4ccccc4N1C25)C/C3=C\CBr` (stereo not given), the growth inhibition is -7.95%.

Regarding `O=C(NNC(=O)c1cccc2ccccc12)c1ccccc1F`, the growth inhibition is -13.9%.

As to `CCCCCCOC(=O)C[n+]1ccc(C(N)=O)cc1`, the growth inhibition is -15.2%.

On to `CCCCCCCCCCCCCCCCOc1ccc(-c2cc(=O)n(C)n2C)cc1OC`, for which the growth inhibition is -9.3%.

In the case of `O=C(O)C1NCCC1Oc1ccccc1` (stereo not given), the growth inhibition was -16%.

On to `CCN(CC)c1ccc(C=O)cc1`, for which the growth inhibition was -36.5%.

Regarding `CCc1ccc(NC(C)=O)cc1C`, the growth inhibition was -0.95%.

Regarding `O=c1[nH]nc(-c2ccccc2)c2c1[nH]c1ccccc12`, the growth inhibition is -0.85%.

With `CCOC(=O)Nc1c(O)cccc1N1CCOCC1`, the growth inhibition was 25.9%.

As to `O=C(/C=C/c1ccc(Cl)cc1)c1cccs1`, the growth inhibition is 36.6%.

For `O=P1(O)c2ccccc2CCc2ccccc21`, the growth inhibition is 3.7%.

In the case of `N=C1N=C(N)C(CCCOc2cc(Cl)ccc2Cl)(CCCOc2cc(Cl)ccc2Cl)C(N)=N1`, the growth inhibition was 97.4% (active).

With `Cc1ccc(S(=O)(=O)CC(O)(C(C)C)C(C)C)cc1`, the growth inhibition is -14.2%.

Turning to `O=C(NNc1nc(N2CCOCC2)nc(N2CCOCC2)n1)c1ccccc1`, the growth inhibition was 10.9%.

In the case of `NC(=O)NC(N)=O`, the growth inhibition was -9.95%.

Turning to `Cc1ccc(-c2cc(=O)c3cc(C)c(C)c(C(=O)O)c3o2)cc1`, the growth inhibition is 10.8%.

Turning to `[N-]=[N+]=NC(=O)c1cccc2c1Cc1ccccc1-2`, the growth inhibition was -4.05%.

Consider `CCc1ccccc1O`, for which the growth inhibition is 3.3%.

Regarding `N#CC(C#N)=C1C=CC=CC=C1`, the growth inhibition is 0.85%.

For `O=C1C(O)=C(Cl)C(=O)C(OC2=C(Cl)C(=O)C(OC3=C(Cl)C(=O)C(OC4=C(Cl)C(=O)C(Cl)=C(Cl)C4=O)=C(Cl)C3=O)=C(Cl)C2=O)=C1Cl`, the growth inhibition is -17.3%.

As for `CC(C)(C)OC(=O)N1CCCC1C(=O)NCCNc1ccc(NCCNC(=O)C2CCCN2C(=O)OC(C)(C)C)c2c1C(=O)c1ccccc1C2=O` (stereo not given), the growth inhibition was 21.4%.

As to `CCCCCCCCCCCCCCCCOc1ccc(C(=O)O)cc1`, the growth inhibition was 5.3%.

As for `COc1ccc(Cl)cc1NC(=O)c1ccc(C(=O)Nc2cc(Cl)ccc2OC)cc1`, the growth inhibition was -10.2%.
